Inconclusive results are not listed. Unmarked numbers belong to inactive results. The source made the active and inactive calls. The call rests on the fitted dose curve; in most records, active means well fitted inhibition curve with a large enough effect; inconclusive means small, poorly fitted or top-dose-only effect; inactive means no such curve, though single readings can be large or run the other way.
assay: Acumen qHTS Assay for Inhibitors of the mTORC1 Signaling Pathway in WT MEF Cells: Hit Validation; details: Acumen imaging; series mostly up to 37.3 µM; activity change, negative = inhibition: at the top concentration; further: nearly all actives have a fitted effect of over 60% in size;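 on activity change, negative = inhibition: phospho-rpS6 Ser235/236 immunofluorescence normalised to propidium iodide cell stain; percent of cells above a cutoff set by 7.5 nM rapamycin treated wells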
How it was run: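 Read-out is immunofluorescent phospho-rpS6 (Ser235/236) normalised to PI-stained cell number, reported as % active cells using a 7.5 nM rapamycin threshold. Cells: WT or Tsc2-/-, p53-/- MEFs, compound-exposed 24 h at 37C; PI count also tracks viability.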
Potency means the concentration at half of the fitted maximal effect.

Row | Structure (SMILES) | activity change, negative = inhibition | Potency
1 | CC(C)CCNc1nc(Nc2ccccc2)c2cnn(C)c2n1 | 3.05% | 
2 | CCNC(=O)c1c(NC(=O)c2nc(S(=O)(=O)CC)ncc2Cl)sc2c1CCCC2 |  | 0.585 µM (active)
3 | O=C(Nc1cccc(NC(=O)c2ccccc2Cl)c1)c1cccc(Br)c1 | 9.16% | 
4 | CN(CCCNC(=O)c1cc2c(Cl)nc3ccccc3c2s1)Cc1ccccc1 | -20.5% | 
5 | CCc1ccc2ncc(S(=O)(=O)c3ccc(Cl)cc3)c(N3CCN(CC)CC3)c2c1 | 6.8% | 
6 | CC(C)c1ccc(C2Sc3ccccc3NC3=C2C(=O)c2ccccc23)cc1 (stereo not given) | -17.9% | 
7 | CN(C)c1ccc(NC(=O)Cn2cc(S(=O)(=O)Cc3ccccc3Cl)c3ccccc32)cc1 |  | 13.1 µM (active)
8 | Cc1cccc(C(=O)Nc2c3c(nn2-c2ccc(Cl)cc2)CS(=O)(=O)C3)c1 | 32.8% | 
9 | Brc1ccc(Nc2c3c(nc4nncn24)CCC3)cc1 | 3.82% | 
10 | CCOc1ccccc1NC(=O)CN1C(=O)C(=O)c2ccccc21 | 13.2% | 
11 | CCCc1oc2ccc(NS(=O)(=O)c3ccc(OC)cc3)cc2c1C(=O)OCC |  | 0.585 µM (active)
12 | CCOC(=O)c1ccc(N2C(=O)c3n[nH]c(C)c3C2c2cccc(Br)c2)cc1 (stereo not given) | -26.9% | 
13 | COc1ccc(CCN(C)CCCC(C#N)(c2ccc(OC)c(OC)c2)C(C)C)cc1OC (stereo not given) | 2.34% | 
14 | CC(C)OCCCn1c(=O)c2ccccc2n2c(-c3ccc(F)cc3)nnc12 | 8.37% | 
15 | CCC1CN(C(=O)NCc2ccc(F)cc2)c2cc(C)ccc2O1 (stereo not given) | -4.58% | 
16 | CCc1ccc(NC(=O)CSc2nccn2C2CCCC2)cc1 | 17.4% | 
17 | CCc1ccc(OCC(=O)Nc2ccc3oc(-c4ccc(OC)cc4)nc3c2)cc1 | 7.42% | 
18 | COc1ccc(C)cc1NC(=O)CCNS(=O)(=O)c1cccc2nonc12 | 28.1% | 
19 | Cc1ccc(C)c(S(=O)(=O)NCC(c2ccco2)S(=O)(=O)c2ccc(F)cc2)c1 (stereo not given) | 1.81% | 
20 | COc1ccc(C(=O)N2CCN(C(=O)COc3ccc(Br)cc3)CC2)cc1OC | 3.49% | 

Row | Structure (SMILES) | activity change, negative = inhibition | Potency
21 | CCc1ccc(-n2c(=O)c3c4c(sc3n(CC(=O)c3ccc(F)cc3)c2=O)CCC4)cc1 |  | 18.5 µM (active)
22 | COc1ccc(NC(=O)C(NC(=O)/C=C\c2ccc3c(c2)OCO3)c2ccccc2)cc1 (stereo not given) | -25.3% | 
23 | COc1ccc(Oc2nc3c(C)cccn3c(=O)c2/C=C(\C#N)c2nc3ccccc3[nH]2)cc1 | 4.58% | 
24 | CCn1c2ccccc2c2cc(CN3CCN(Cc4ccc(Cl)cc4)CC3)ccc21 | 18.5% | 
25 | CCN(CC)Cc1c(NC(=O)c2ccc(OC)cc2)sc2c1CCCC2 | 39.6% | 
26 | COc1ccccc1NC(=O)CSc1ccc(-c2ccccn2)nn1 | -12.8% | 
27 | Cc1ccc(Nc2nc(C(N)=O)c(NC(=O)c3ccccc3Br)s2)cc1 |  | 3.69 µM (active)
28 | NS(=O)(=O)c1cc(C(=O)O)c(NCc2ccco2)cc1Cl | 18.9% | 
29 | CC1C(=O)Nc2ccc(S(=O)(=O)Nc3ccccc3Br)cc2NC1=O (stereo not given) | 32.8% | 
30 | COc1ccccc1C1C=C(c2ccc(Cl)cc2)Nc2nc(-c3ccc(Cl)cc3)nn21 (stereo not given) | -2.29% | 
31 | COc1ccccc1CNC(=O)CCCn1c(=O)c2cccn2c2ccccc21 | 3.82% | 
32 | COc1ccc(OC)c(NC(=O)c2nc(S(=O)(=O)Cc3ccc(F)cc3)ncc2Cl)c1 |  | 3.29 µM (active)
33 | COc1cc(OC)c(NS(=O)(=O)c2ccc3c(c2)CCCN3C(C)=O)cc1Cl | 1.71% | 
34 | COc1ccc(Cl)cc1NC(=O)CSc1nc(-c2ccco2)cc(C(F)(F)F)n1 | 1.41% | 
35 | Cc1cc(C)cc(C(=O)Nc2ccc(-c3nc4ncccc4o3)cc2)c1 | -13.1% | 
36 | Cc1cccc(-n2cnc3cc(C(=O)NC4CCCCCC4)ccc32)c1 |  | 5.21 µM (active)
37 | Cc1ccc(CS(=O)(=O)c2ncc(Cl)c(C(=O)Nc3nnc(C(C)C)s3)n2)cc1 |  | 11.7 µM (active)
38 | CCCCOc1cccc(C(=O)N2CCN(CCc3ccncc3)CC2)c1 | 39.3% | 
39 | Cc1c(C(=O)OCc2ccccc2)[nH]c2c1C(=O)CC(c1ccc(Cl)cc1)C2 (stereo not given) |  | 13.1 µM (active)
40 | Cc1ccc(NC(=O)c2ccc(CN3CCN(C)CC3)cc2)cc1Nc1nccc(-c2cccnc2)n1 | -8.06% | 

— PubChem BioAssay AID651789 (National Center for Advancing Translational Sciences (NCATS), 2012)
